The values below come from PubChem BioAssay (Tox21).

Each structure is given as a SMILES string. Records with an inconclusive call do not appear. A number with no mark means an inactive call. Calls of active or inactive are those of the source. Calls come from the whole dose curve; as a rule, active = well fitted cell-killing curve with a large enough effect in the repeat runs; inconclusive = weak or mixed curves, or effect the other way; inactive = flat fitted curve, though single readings scatter.
% is set by controls: 0 for no effect and ±100 for the full control effect.

This experiment is described as follows: cAMP Responsive Elements (CRE) small molecule antagonists, cell-based qHTS assay: qHTS cell viability counter screen (AID 2060913). Note: nearly all actives have a fitted effect of over 40% in size. As to conditions: CRE-bla HEK293T viability, CellTiter-Glo luminescence, 5 h; series mostly up to 92.4 µM; viability change, negative = cytotoxic: at the top concentration. The source says: U.S. Tox21 Program National Center for Advancing Translational Sciences [NCATS] Division of Preclinical Innovation [DPI] U.S. Environmental Protection Agency [EPA] National Institutes of Environmental Health Sciences [NIEHS] National Toxicology Program [NTP] U.S. Food and Drug Administration [FDA] Tox21 Assay Overview: CREB (cyclic-AMP Responsive Element Binding Protein) is a cellular transcription factor. It binds to certain DNA sequences called cAMP Responsive Elements (CRE) and regulates the transcription of the genes. […] This cell line can be used to find agonists/antagonists of the cyclic AMP signaling pathway. The activation of the report gene under culture conditions can be detected by fluorescence intensity. This cell line has been used to screen the Tox21 10K compound library to identify agonists that induce oxidative stress. The cytotoxicity of the Tox21 compound library against the CRE-bla cell line was tested in parallel by measuring the cell viability using CellTiter-Glo assay (Promega, Madison, WI) in the same wells.
Tox21 Assay Protocol Summary: CRE-bla Hek 293T cells were suspended in assay medium (DMEM containing 10% dialyzed FBS, 0.1 mM NEAA, 1 mM sodium pyruvate and 25 mM HEPES) and dispensed at 2,000 cells/4 uL /well into 1536-well black wall/clear bottom plates using a Multidrop Combi (ThermoFisher Scientific, Waltham, MA) dispenser. After the assay plates were incubated at 37 C/5% CO2 for 18 hrs, 23 nL of compounds dissolved in DMSO, positive controls or DMSO only was transferred to the assay plate by a pintool workstation (Kalypsys, San Diego, CA), followed by addition of 1 uL of 1.25uM NKH477 (0.25 uM as final concentration) in assay medium using a Flying Reagent Dispenser (Aurora Discovery, San Diego, CA). The plates were incubated at 37 C and 5% CO2 for 3 hrs. Then 1 uL of LiveBLAzer B/G FRET substrate (Invitrogen, Carlsbad, CA) was added to each well using Bioraptr Flying Reagent Dispenser (FRD, Aurora Discovery, San Diego, CA). The plates were incubated at room temperature for 2 h, then fluorescence intensities were measured using an Envision plate reader (PerkinElmer, Shelton, CT) at Excitation 405nm, Emission 460nm and 530nm. The % activity was determined from the ratio of 460nm/530nm. For cell viability readout that measures cytotoxicity, 4 uL /well of CellTiter-Glo reagent was added into the assay plates using Bioraptr FRD. After 30 min incubation at room temperature, the luminescence intensity in the assay plates was measured using a ViewLux (PerkinElmer, Shelton, CT) plate reader.
On the technique in general: qHTS replaces the single test concentration by a dilution series.
On to `Cc1ccc(C(C)(C)O)cc1`, for which the “viability change, negative = cytotoxic” value is 0.52%.

Take `OCCN1CCN(CCO)CC1`: the “viability change, negative = cytotoxic” value is -0.69%.

For the compound `CN(C)C(=O)NC1(c2ccccc2)CCN(CC[C@@]2(c3ccc(F)c(F)c3)CN(C(=O)c3ccccc3)CCO2)CC1`, the “viability change, negative = cytotoxic” value was -10.1%.

As to `CC(=O)[C@H]1CC[C@H]2[C@@H]3C[C@H](C)C4=CC(=O)CC[C@]4(C)[C@H]3[C@@H](O)C[C@]12C`, the “viability change, negative = cytotoxic” value was -0.273% [at 42.5 µM].

As for `CCC(=O)C1CC(C(C)C)CC=C1C` (stereo not given), the “viability change, negative = cytotoxic” value was 9.62%.

Regarding `CO[Si](CCCS)(OC)OC`, the “viability change, negative = cytotoxic” value is 4.73%.

As to `[O]=[Mo](=[O])=[O]`, the viability change, negative = cytotoxic is 13.7% [at 18.9 µM].

For `NC(=O)CCCCC1CCSS1` (stereo not given), the “viability change, negative = cytotoxic” value was 3.42% [at 42.5 µM].

For `OCCNCCO`, the Potency entry was “inactive”.

Regarding `O=C(O)CCCCC(=O)O`, the Potency result was “inactive”.

Turning to `COc1ccc(/C(C)=C/C(=O)O)c(OC)c1`, the “viability change, negative = cytotoxic” value was 1.63% [at 42.5 µM].

As to `C=CCOC(=O)CCC1CCCCC1`, the “viability change, negative = cytotoxic” value is 2.84%.

For the compound `O=CN1CCOCC1`, the “viability change, negative = cytotoxic” value was -6.77%.

Take `Cc1ccc(Nc2c(F)cccc2Cl)c(CC(=O)O)c1`: the “viability change, negative = cytotoxic” value is 2.94% [at 42.5 µM].

As for `O=c1[nH]cnc2c1ncn2[C@H]1CC[C@@H](CO)O1`, the Potency entry was “inactive”.

Regarding `CNS(=O)(=O)Cc1ccc2[nH]cc(CCN(C)C)c2c1`, the “viability change, negative = cytotoxic” value was -1.85% [at 42.5 µM].

Consider `CC(=O)OC1CC(C)OC(C)O1` (stereo not given), for which the Potency entry was “inactive”.

Turning to `O=C(O)/C=C/c1ccccc1`, the “viability change, negative = cytotoxic” value is -0.69%.

Turning to `CC1=C(CC=O)C(C)(C)CCC1`, the “viability change, negative = cytotoxic” value was 2.03%.

Turning to `CC1CCc2cc(F)cc3c(=O)c(C(=O)O)cn1c23` (stereo not given), the “viability change, negative = cytotoxic” value was -3.16% [at 42.5 µM].

Consider `CCCCCOC(=O)CCCCC`, for which the “viability change, negative = cytotoxic” value is -1.54%.

On to `CCC(C)[O-].CCC(C)[O-].CCOC(=O)/C=C(/C)[O-].[Al+3]`, for which the “viability change, negative = cytotoxic” value is 1.82%.

Take `CCCSSCCC`: the “viability change, negative = cytotoxic” value is 4.43%.

As for `C=CC(=C)CC/C=C(\C)CCC=C(C)C`, the viability change, negative = cytotoxic is 13.3% [at 18.9 µM].

Regarding `CCOC(=O)c1ccc(N(C)C)cc1`, the “viability change, negative = cytotoxic” value was -3.02%.

On to `CCn1cc(C(=O)O)c(=O)c2cnc(N3CCNCC3)nc21`, for which the “viability change, negative = cytotoxic” value was -3.84% [at 42.5 µM].

With `Clc1cc(Cl)cc(Cl)c1`, the “viability change, negative = cytotoxic” value is 8.74%.

On to `Nc1ccccc1S(=O)(=O)c1ccccc1`, for which the “viability change, negative = cytotoxic” value was -0.102%.

In the case of `CCCCCC1CCC(=O)O1` (stereo not given), the “viability change, negative = cytotoxic” value is -3.2%.

Consider `CC(C)CCCCCCN`, for which the “viability change, negative = cytotoxic” value was -4.16%.

Turning to `C[C@]12CC[C@@H]3c4ccc(O)cc4CC[C@H]3[C@@H]1CC[C@@H]2OC(=O)CCC1CCCC1`, the Potency entry is “inactive”.

Take `Cc1c(C)c([N+](=O)[O-])c(C(C)(C)C)c([N+](=O)[O-])c1C`: the “viability change, negative = cytotoxic” value is -15.5%.

On to `COC(=O)CC(=O)C(C)(C)C`, for which the “viability change, negative = cytotoxic” value was -3.54%.

For `C=CCCC`, the “viability change, negative = cytotoxic” value is 6.02%.

As to `Cc1ccc(S(=O)(=O)O)cc1C`, the Potency entry was “inactive”.

As for `Nc1ncn([C@@H]2O[C@H](CO)[C@@H](O)[C@H]2O)c(=O)n1`, the Potency entry was “inactive”.

With `CCC(Cc1c(I)cc(I)c(N)c1I)C(=O)O` (stereo not given), the Potency entry is “inactive”.

As for `NC(=O)c1ccc([N+](=O)[O-])cc1Cl`, the Potency result is “inactive”.

With `CCCCOCC(C)O` (stereo not given), the “viability change, negative = cytotoxic” value was 2.28%.

For `CC(C)(N=C=O)c1cccc(C(C)(C)N=C=O)c1`, the Potency result was “inactive”.
